Results: the supplement of paper PMC3414501
Counter-ions that a name gives are not always drawn.

What follows are compounds tested on S. cerevisiae NKY1551 his4x/his4B, sporulating (assay: HIS4 meiotic recombination assay sensitivity score (z-score vs DMSO controls); higher = stronger inhibition of sporulation/recombination, active = hit call of the paper).
Protocol: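 NIH Clinical Collection compounds were added 1:100 from stock (about 100 µM final) to S. cerevisiae. Growth: average doubling time (AvgG) over 24 h of BY4741 (wild-type) or AD1-9 (drug-efflux-pump deficient) in rich media. HIS4: the his4x/his4B heteroallelic recombination reporter strain (SK1) was sporulated 5 h with compound at 30°C, then colony density was read on -his plates after 48 h. Sensitivity score = (compound − mean of 8 DMSO controls)/SD of DMSO controls. Hit cutoffs are >2 for growth and >5 for sporulation.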
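Note: active if sensitivity score above 5.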

SMILES	HIS4 meiotic recombination assay sensitivity score
O=C(O)CCc1nc(-c2ccccc2)c(-c2ccccc2)o1 [Oxaprozin] (stock concentration (mM, diluted 1:100): 10)	-0.23 (inactive)
CC[C@H]1OC(=O)[C@H](C)[C@@H](O[C@H]2C[C@@](C)(OC)[C@@H](O)[C@H](C)O2)[C@H](C)[C@@H](O[C@@H]2O[C@H](C)C[C@H](N(C)C)[C@H]2O)[C@](C)(OC)C[C@@H](C)C(=O)[C@H](C)[C@@H](O)[C@]1(C)O [Clarithromycin] (stock concentration (mM, diluted 1:100): 10)	-1.54 (inactive)
CN(C)CCc1c[nH]c2ccc(C[C@H]3COC(=O)N3)cc12 [Zolmitriptan] (stock concentration (mM, diluted 1:100): 10)	0.22 (inactive)
CCOC(=O)c1ncn2c1CN(C)C(=O)c1cc(F)ccc1-2 [Flumazenil] (stock concentration (mM, diluted 1:100): 10)	-0.81 (inactive)
Cc1cccc(C)c1NC(=O)C1CCCCN1C (stereo not given) [Mepivacaine hydrochloride] (stock concentration (mM, diluted 1:100): 10)	0.1 (inactive)
COC(=O)Nc1nc2cc(C(=O)c3ccc(F)cc3)ccc2[nH]1 [Flubendazole] (stock concentration (mM, diluted 1:100): 10)	-2.01 (inactive)
Nc1ccn([C@@H]2O[C@H](CO)[C@@H](O)[C@@H]2O)c(=O)n1 [Cytarabine] (stock concentration (mM, diluted 1:100): 10)	-0.49 (inactive)
O=c1[nH]c(=O)n(C2CCCO2)cc1F (stereo not given) [Ftorafur] (stock concentration (mM, diluted 1:100): 10)	0.93 (inactive)
CCC1=C(C)CN(C(=O)NCCc2ccc(S(=O)(=O)NC(=O)N[C@H]3CC[C@H](C)CC3)cc2)C1=O [Glimepiride] (stock concentration (mM, diluted 1:100): 7.7)	1.27 (inactive)
COc1ccc2c(c1)c(CC(=O)O)c(C)n2C(=O)c1ccc(Cl)cc1 [Indomethacin] (stock concentration (mM, diluted 1:100): 10.5)	0.4 (inactive)
Nc1nc(Cl)nc2c1ncn2[C@H]1C[C@H](O)[C@@H](CO)O1 [2-Chloro-2-Deoxyadenosine] (stock concentration (mM, diluted 1:100): 10)	-1.07 (inactive)
Cc1nc2n(c(=O)c1CCN1CCC(c3noc4cc(F)ccc34)CC1)CCCC2 [Risperidone] (stock concentration (mM, diluted 1:100): 10)	1.75 (inactive)
NC(=O)c1cccnc1 [Nicotinamide] (stock concentration (mM, diluted 1:100): 10)	0.03 (inactive)
CC(=O)CCCCn1c(=O)c2c(ncn2C)n(C)c1=O [Pentoxifylline] (stock concentration (mM, diluted 1:100): 10)	-0.42 (inactive)
CC[C@@]1(O)C(=O)OCc2c1cc1n(c2=O)Cc2cc3c(CN(C)C)c(O)ccc3nc2-1 [Topotecan hydrochloride] (stock concentration (mM, diluted 1:100): 9.2)	0.22 (inactive)
CNS(=O)(=O)Cc1ccc2[nH]cc(CCN(C)C)c2c1 [Sumatriptan succinate] (stock concentration (mM, diluted 1:100): 7.2)	-0.69 (inactive)
O=c1n(CCCN2CCN(c3cccc(Cl)c3)CC2)nc2ccccn12 [Trazodone hydrochloride] (stock concentration (mM, diluted 1:100): 10)	-0.45 (inactive)
Cc1sc(N)c(C(=O)c2cccc(C(F)(F)F)c2)c1C (stock concentration (mM, diluted 1:100): 10)	1.22 (inactive)
C=CC1=C(C(=O)O)N2C(=O)[C@@H](NC(=O)/C(=N\OCC(=O)O)c3csc(N)n3)[C@H]2SC1 [Cefixime trihydrate] (stock concentration (mM, diluted 1:100): 10)	-3.32 (inactive)
Nc1c2c(nc3c1CCC3)CCCC2 [Amiridine] (stock concentration (mM, diluted 1:100): 10)	1.51 (inactive)

SMILES	HIS4 meiotic recombination assay sensitivity score
C[C@]12CCC(=O)C=C1CC[C@@H]1[C@@H]2CC[C@@]2(C)[C@H]1CC[C@]2(O)C(=O)CO [Cortodoxone] (stock concentration (mM, diluted 1:100): 10)	0.86 (inactive)
CC(=O)OCC(=O)NCCCOc1cccc(CN2CCCCC2)c1 [Roxatidine acetate hydrochloride] (stock concentration (mM, diluted 1:100): 9.1)	-1.59 (inactive)
CN(C)CCC[C@@]1(c2ccc(F)cc2)OCc2cc(C#N)ccc21 [Escitalopram oxalate] (stock concentration (mM, diluted 1:100): 7.9)	6.6 (active)
CCOC(=O)[C@@]1(CCCCCCOc2ccc(Cl)cc2)CO1 [Etomoxir] (stock concentration (mM, diluted 1:100): 10)	-1.14 (inactive)
CCN1CCN(c2cc3c(cc2F)c(=O)c(C(=O)O)cn3C2CC2)CC1 [Enrofloxacin] (stock concentration (mM, diluted 1:100): 10)	1.36 (inactive)
CC(C)NCC(O)COc1ccc(CCOCC2CC2)cc1 (stereo not given) [Betaxolol hydrochloride] (stock concentration (mM, diluted 1:100): 10)	-0.58 (inactive)
OCCN1CCN(CCCN2c3ccccc3Sc3ccc(C(F)(F)F)cc32)CC1 [Fluphenazine hydrochloride] (stock concentration (mM, diluted 1:100): 10)	7.55 (active)
COCCCC/C(=N\OCCN)c1ccc(C(F)(F)F)cc1 [Fluvoxamine] (stock concentration (mM, diluted 1:100): 7.7)	8.08 (active)
CCCN[C@H]1CCc2nc(N)sc2C1 [Pramipexole hydrochloride] (stock concentration (mM, diluted 1:100): 7.1)	-0.03 (inactive)
CCCCCNC(=N)N/N=C/c1c[nH]c2ccc(OC)cc12 [Tegaserod maleate] (stock concentration (mM, diluted 1:100): 7.2)	-0.84 (inactive)
Cc1ncc([N+](=O)[O-])n1CC(O)CCl (stereo not given) [Ornidazole] (stock concentration (mM, diluted 1:100): 10)	-0.66 (inactive)
CN1CCc2cc(Cl)c(O)cc2[C@@H](c2ccccc2)C1 (stock concentration (mM, diluted 1:100): 9.9)	3.2 (inactive)
CN(C)CCCSc1ccccc1NC(=O)/C=C/c1ccccc1 [Cinanserin] (stock concentration (mM, diluted 1:100): 10)	7.73 (active)
NC(N)=NC(=O)c1nc(Cl)c(N)nc1N (stock concentration (mM, diluted 1:100): 8.2)	2.44 (inactive)
CC(COc1ccccc1Cc1ccccc1)N1CCCCC1 (stereo not given) [Benproperine phosphate] (stock concentration (mM, diluted 1:100): 10)	7.79 (active)
O=C(CCNNC(=O)c1ccncc1)NCc1ccccc1 [Nialamide] (stock concentration (mM, diluted 1:100): 10)	-1.89 (inactive)
Cc1[nH]c(=O)c(C#N)cc1-c1ccncc1 [Milrinone] (stock concentration (mM, diluted 1:100): 10.1)	-0.23 (inactive)
COCC1=C(C(=O)OC(C)OC(=O)OC(C)C)N2C(=O)[C@@H](NC(=O)/C(=N\OC)c3csc(N)n3)[C@H]2SC1 (stereo not given in full) [Cefpodoxime proxetil] (stock concentration (mM, diluted 1:100): 7.7)	-1.5 (inactive)
CC(=O)[C@]1(O)Cc2c(O)c3c(c(O)c2[C@@H](O[C@H]2C[C@H](N)[C@H](O)[C@H](C)O2)C1)C(=O)c1ccccc1C3=O [Idarubicin hydrochloride] (stock concentration (mM, diluted 1:100): 9.3)	-2.94 (inactive)
COc1cc([C@@H]2c3cc4c(cc3[C@@H](O[C@@H]3O[C@@H]5CO[C@@H](C)O[C@H]5[C@H](O)[C@H]3O)[C@H]3COC(=O)[C@H]23)OCO4)cc(OC)c1O [Etoposide] (stock concentration (mM, diluted 1:100): 10)	0.11 (inactive)
